Compound activity as filed in PubChem.
Only some compounds are listed: those with a hit (about 21% of all), similar ones and a draw of the others.
ELG1 repair inh – blocks ELG1-dependent DNA repair in HEK293T cells; HEK293T ELG1-luciferase reporter, luminescence, 16 h; DNA damage induced by 5-fluorouridine; Potency, µM (doses to about 46.1 µM), for the others: at the highest dose activity change, negative = inhibition, actives largely listed as inhibitors; 330,000 compounds, 2.3% hits; AID 504467; also: potency is read from the fitted curve at half-maximal effect; nearly all actives have a fitted effect of over 55% in size
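HEK293T cells expressing luciferase-tagged ELG1 (2,000/well) received 5-Fluorouridine plus compound or DMSO for 16 hr at 37 °C. Luciferase was read by ONE-Glo luminescence after 30 min at room temperature.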
RORgamma inh – inhibitors of mouse ROR gamma transcriptional activity; Drosophila S2 Gal4-RORgamma UAS-luciferase reporter, 20 h; Potency, µM (titrated, usually from 53.6 µM), for inactives: at the highest dose activity change, negative = inhibition, hits mostly inhibitors; 310,000 compounds, 5.4% hits; AID 2551; also: potency is read from the fitted curve at half-maximal effect; nearly all actives have a fitted effect of over 60% in size
Target sequence (P51450 whole entry, looked up, the tested form may be a part): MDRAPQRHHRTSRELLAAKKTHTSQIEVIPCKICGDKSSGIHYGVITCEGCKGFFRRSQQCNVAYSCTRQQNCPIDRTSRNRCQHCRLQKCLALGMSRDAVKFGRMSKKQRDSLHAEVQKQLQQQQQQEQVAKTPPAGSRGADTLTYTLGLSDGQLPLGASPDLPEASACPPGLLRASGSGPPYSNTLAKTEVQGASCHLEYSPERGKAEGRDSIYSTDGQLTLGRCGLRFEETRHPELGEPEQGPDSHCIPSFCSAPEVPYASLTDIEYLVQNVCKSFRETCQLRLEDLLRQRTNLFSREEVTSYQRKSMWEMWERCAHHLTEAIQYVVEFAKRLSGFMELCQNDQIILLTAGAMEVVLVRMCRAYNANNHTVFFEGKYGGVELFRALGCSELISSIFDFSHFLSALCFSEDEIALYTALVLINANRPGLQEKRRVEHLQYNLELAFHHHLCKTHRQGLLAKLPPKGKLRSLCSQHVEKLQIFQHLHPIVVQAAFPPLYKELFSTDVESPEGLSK
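A Gal4/UAS one-hybrid system in insect cells: metallothionein-promoter Gal4–ROR gamma fusion plus Photinus luciferase reporter. Copper sulfate 700 uM final, 20 hr ambient incubation, luminescent detection after 10 min with reagent.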
IL1B secr inh – inhibitors of inflammasome signaling (IL-1 beta secretion); 360,000 compounds, 4.7% hits; AID 743279; activity change, % at 57.5 µM; THP-1 LPS/ATP IL-1B secretion, AlphaLISA, 16 h; stronger effect = lower value; in the data active = activity change below about -50%; inconclusive = mostly about -30% to -49%
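Secreted IL-1B measured by AlphaLISA bead assay after 16 h compound exposure of THP-1 cells; compounds (final up to 57.5 uM) added 1 h before LPS (250 ng/mL) and ATP (1.25 mM) stimulation; lower signal means less secretion.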
VP16 counter – Gal4-VP16 reporter inhibition counter-screen; Potency, µM (doses to about 53.6 µM), inactives show top-dose activity, negative = inhibition, most hits filed as inhibitors; Drosophila S2 Gal4-VP16 UAS-luciferase, luminescence, 20 h; AID 2546; 310,000 compounds, 3.5% hits;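 also: Gal4-VP16 expression switched on by copper sulfate through the metallothionein promoter; potency is read from the fitted curve at half-maximal effect; nearly all actives have a fitted effect of over 50% in size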
TDP1 cell noCPT – qHTS for Inhibitors of human tyrosyl-DNA phosphodiesterase 1 (TDP1): qHTS in cells in absence of CPT | DT40 Tdp1-/- hTDP1 cells, no CPT, ATP luminescence, 48 h | AID 686978, 2013 | Potency, µM (top dose mostly 46.2 µM), without a hit: at the top dose activity change, negative = growth inhibition, actives largely listed as inhibitors | 420,000 compounds, 15% hits; also: potency is read from the fitted curve at half-maximal effect; nearly all actives have a fitted effect of over 55% in size
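Growth of hTDP1-complemented DT40 Tdp1-knockout cells is measured by ATP luminescence after at least 48 hr compound exposure at 37 °C, with DMSO substituting for the 20 nM CPT used in the parallel screen.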
DT40 TDP1 CPT – DT40-hTDP1 cell growth loss with CPT; Potency, µM (top dose mostly 46.2 µM), without a hit: at the top dose activity change, negative = growth inhibition, usual class: inhibitors; 420,000 compounds, 12% hits; chicken DT40 Tdp1-/-;hTDP1 cells + 20 nM CPT, ATP luminescence, 48 h; also: potency is read from the fitted curve at half-maximal effect; nearly all actives have a fitted effect of over 55% in size
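Chicken DT40 Tdp1-/- cells stably complemented with human TDP1 were seeded at 400 cells/well in medium containing 20 nM camptothecin, exposed to pin-transferred compounds, and grown at 37 °C for at least 48 hr. Viability was read as ATP luminescence.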
* hit, by the source's call; [ ] = another dose, or the depositor's remark. Unless noted, calls follow the shape of the dose curve; as a rule, active = well fitted curve in the direction sought with a large enough effect; inconclusive = small, poorly fitted or top-dose-only effect, or another doubt; inactive = no such curve, though single readings can be large; an effect the other way counts as inactive or inconclusive. % is scaled to controls: 0 for no effect and ±100 for the full control effect.

CN(C)/C=C1\NC(=S)N(c2ccccc2)C1=O was read as ELG1 repair inh -5.0%, RORgamma inh -21.1%, IL1B secr inh -4.9, VP16 counter 0.7%, TDP1 cell noCPT -9.7% and DT40 TDP1 CPT 31.6%.
For CCC(NC(=O)CCc1nnc(-c2cc(C)on2)o1)C12CC3CC(CC(C3)C1)C2 (stereo not drawn) the results were ELG1 repair inh 17.1%, IL1B secr inh 25.0, TDP1 cell noCPT 16.4µM* and DT40 TDP1 CPT 20.6µM*.
`O=C1Cc2ccccc2Sc2c(OCCN3CCCCC3)cccc21` gave ELG1 repair inh 2.1%, RORgamma inh 15.3%, IL1B secr inh -72.1*, VP16 counter -26.1%, TDP1 cell noCPT inconclusive and DT40 TDP1 CPT inconclusive.
`Cc1cc(C)cc(N2C(=O)CSC23C(=O)N(Cc2c(F)cccc2Cl)c2ccccc23)c1` (stereo not drawn) gave TDP1 cell noCPT 16.4µM* and DT40 TDP1 CPT 16.4µM*.
For NS(=O)(=O)OCCCc1ccccc1 the results were ELG1 repair inh 29.9%, RORgamma inh 0.9%, IL1B secr inh 20.2, VP16 counter -0.2%, TDP1 cell noCPT -11.3% and DT40 TDP1 CPT inconclusive.
CCN(CC(=O)NCc1ccc(Cl)cc1)C(=O)c1ccc(C#N)cc1 was read as ELG1 repair inh 0.0%, RORgamma inh 6.5%, IL1B secr inh 0.8, VP16 counter 3.6%, TDP1 cell noCPT inconclusive and DT40 TDP1 CPT 20.6µM*.
COc1ccccc1OCC(=O)Nc1cc(-c2ccc(C)cc2)no1 was read as TDP1 cell noCPT -22.3% and DT40 TDP1 CPT 1.0%.
Screening CCOc1ccc(-c2nc(N)ncc2Oc2ccccc2Br)c(O)c1 returned ELG1 repair inh -6.7%, RORgamma inh -22.9%, IL1B secr inh -22.2, VP16 counter inconclusive, TDP1 cell noCPT inconclusive and DT40 TDP1 CPT inconclusive.
`Cc1ccccc1Cn1c(C)c(CNCc2ccccc2)c(C(=O)O)c1C` gave TDP1 cell noCPT -28.3% and DT40 TDP1 CPT -1.0%.
For CC(OC(=O)CCC1CCCCC1)C(=O)Nc1ccc(S(N)(=O)=O)cc1 (stereo not drawn) the results were ELG1 repair inh 6.7%, IL1B secr inh -3.9, TDP1 cell noCPT -23.1% and DT40 TDP1 CPT -3.4%.
Screening O=C(Nc1ccc(Cl)c(Cl)c1)C1CCN(C(=O)c2ccco2)CC1 returned ELG1 repair inh 1.1%, IL1B secr inh -18.9, TDP1 cell noCPT 14.6µM* and DT40 TDP1 CPT 16.4µM*.
Cc1cc2c(cc1S(=O)(=O)NCc1ccc(F)cc1)OCCN2C was read as TDP1 cell noCPT -17.6% and DT40 TDP1 CPT -3.8%.
`O=C(Nc1ccc(S(=O)(=O)N2CCOCC2)cc1)c1ccc(CN2CCc3ccccc3C2)cc1` gave ELG1 repair inh -27.9%, RORgamma inh 8.91µM*, IL1B secr inh inconclusive, VP16 counter 2.24µM*, TDP1 cell noCPT 0.92µM* and DT40 TDP1 CPT 1.16µM*.
Screening Cc1nnc2n1N=C(c1ccc(F)cc1F)CS2 returned ELG1 repair inh 11.2%, IL1B secr inh 3.6, TDP1 cell noCPT -6.6% and DT40 TDP1 CPT -5.0%.
`COc1ccc(C(=O)N2CCCCC2c2cc(C(=O)Nc3cccc(C#N)c3)no2)cc1` (stereo not drawn) gave IL1B secr inh -11.9, TDP1 cell noCPT inconclusive and DT40 TDP1 CPT 23.1µM*.
`COC(=O)c1[nH]c2ccc(F)cc2c1NC(=O)CCN1CCN(Cc2ccc3c(c2)OCO3)CC1` gave ELG1 repair inh -21.6%, RORgamma inh 0.0%[10 µM], IL1B secr inh -1.0, VP16 counter -1.8%, TDP1 cell noCPT 20.6µM* and DT40 TDP1 CPT 16.4µM*.
For CC(=O)N(O)c1ccc(C=Cc2ccccc2)cc1 the results were IL1B secr inh 0.0, TDP1 cell noCPT 0.411µM* and DT40 TDP1 CPT 2.06µM*.
Screening CCCCCN1C(C(=O)c2ccccc2)=C(OC(=O)CC)c2ccccc2S1(=O)=O returned TDP1 cell noCPT 5.17µM* and DT40 TDP1 CPT 4.61µM*.
Screening O=C(COc1ccccc1)Nc1nc(-c2cccnc2)cs1 returned ELG1 repair inh -10.2%, IL1B secr inh 21.0, TDP1 cell noCPT inconclusive and DT40 TDP1 CPT inconclusive.
`COc1ccc(N2C(=O)CSC23C(=O)N(CC(=O)NC2CCCC2)c2ccccc23)cc1` (stereo not drawn) gave ELG1 repair inh 12.7%, RORgamma inh 0.8%, IL1B secr inh -20.5, VP16 counter -0.2%, TDP1 cell noCPT 21.8% and DT40 TDP1 CPT 3.3%.
`COC(=O)c1cc(OC)c(OC)cc1NC(=S)Nc1cccc(Cl)c1` gave ELG1 repair inh 13.5%, RORgamma inh 3.98µM*, IL1B secr inh inconclusive, VP16 counter 6.31µM*, TDP1 cell noCPT -13.8% and DT40 TDP1 CPT 0.5%.
For CCOc1ccccc1C(=O)NCC(c1cccs1)S(=O)(=O)c1ccc(F)c(C)c1 (stereo not drawn) the results were TDP1 cell noCPT -14.7% and DT40 TDP1 CPT 9.9%.
`O=C(COc1ccc(S(=O)(=O)N2CCOCC2)cc1)N1CCc2ccccc2C1` gave ELG1 repair inh 1.9%, RORgamma inh 26.3%, IL1B secr inh -8.3, VP16 counter -18.2%, TDP1 cell noCPT inconclusive and DT40 TDP1 CPT inconclusive.
`O=C1OC(O)C(C(Cl)Cl)=C1Cl` (stereo not drawn) gave RORgamma inh 2.24µM* and VP16 counter 2.82µM*.
CCOc1ccccc1NC(=O)C(Cc1ccccc1)NS(=O)(=O)c1ccc2c(c1)oc(=O)n2C (stereo not drawn) was read as TDP1 cell noCPT 8.5% and DT40 TDP1 CPT inconclusive.
Screening CN1C(=O)C(C)(C)c2cc(S(=O)(=O)NCCc3ccc(Cl)cc3)ccc21 returned ELG1 repair inh inconclusive, RORgamma inh 10.4%, IL1B secr inh 4.7, VP16 counter inconclusive, TDP1 cell noCPT -12.8% and DT40 TDP1 CPT 4.6%.
Screening COc1ccccc1Nc1nc(-c2cccnc2)cs1 returned ELG1 repair inh inconclusive, RORgamma inh inconclusive, IL1B secr inh -95.3*, VP16 counter -3.4%, TDP1 cell noCPT inconclusive and DT40 TDP1 CPT inconclusive.
Screening CC(C)n1nc(C(=O)Nc2nnc(SCc3c(Cl)cccc3Cl)s2)c2ccccc2c1=O returned ELG1 repair inh 2.6%, RORgamma inh inconclusive, IL1B secr inh 40.5, VP16 counter inconclusive, TDP1 cell noCPT inconclusive and DT40 TDP1 CPT 10.3µM*.
